In PMC11006913 one finds binding signal data, which are given here for 18 sequences.

Changes are numbered by the printed parent chain.

Holding throughout (assay): PBM; 200 nM protein, PBS
What all share (settings): dsDNA, one strand shown

Experiment [1] has as its target HOXB9 (Homo sapiens, UniProt P17482 171-250, T197M).
The target in experiment [2] is HOXB9 (Homo sapiens, UniProt P17482 171-250).
For experiment [3], the target named is HOXB9 (Homo sapiens, UniProt P17482 171-250, R186Q).
Experiment [4] addresses T1, SIX6 (Homo sapiens, UniProt O95475 114-200, L167I).
T1 sequence: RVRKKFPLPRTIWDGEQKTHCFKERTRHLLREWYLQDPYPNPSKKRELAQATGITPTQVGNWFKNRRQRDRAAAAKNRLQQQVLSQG

The target of experiment [5] is T2, SIX6 (Homo sapiens, UniProt O95475 114-200, L143V).
T2 sequence: T1 sequence with L30V, I54L

The target in experiment [6] is T3, SIX6 (Homo sapiens, UniProt O95475 114-200, H141N).
T3 sequence: T1 sequence with H28N, I54L

The target in experiment [7] is T4, SIX6 (Homo sapiens, UniProt O95475 114-200, T165P).
T4 sequence: T1 sequence with T52P, I54L

The target of experiment [8] is T5, SIX6 (Homo sapiens, UniProt O95475 114-200, L167M).
T5 sequence: T1 sequence with I54M

Experiment [9] has as its target T6, SIX6 (Homo sapiens, UniProt O95475 114-200, L143M).
T6 sequence: T1 sequence with L30M, I54L

Experiment [10] deals with T7, SIX6 (Homo sapiens, UniProt O95475 114-200, L143I).
T7 sequence: T1 sequence with L30I, I54L

Experiment [11] has as its target T8, SIX6 (Homo sapiens, UniProt O95475 114-200, T165G).
T8 sequence: T1 sequence with T52G, I54L

Experiment [12] has as its target T9, SIX6 (Homo sapiens, UniProt O95475 114-200, T139Q).
T9 sequence: T1 sequence with T26Q, I54L

In experiment [13] the target is T10, SIX6 (Homo sapiens, UniProt O95475 114-200, T165A).
T10 sequence: T1 sequence with T52A, I54L

Experiment [14] addresses T11, SIX6 (Homo sapiens, UniProt O95475 114-200, L167V).
T11 sequence: T1 sequence with I54V

Experiment [15] concerns the target T12, SIX6 (Homo sapiens, UniProt O95475 114-200).
T12 sequence: T1 sequence with I54L

For experiment [16], the target named is T13, SIX6 (Homo sapiens, UniProt O95475 114-200, T165I).
T13 sequence: T1 sequence with T52I, I54L

The target in experiment [17] is HOXA2 (Homo sapiens, UniProt O43364 129-215, R185T).
Chain of HOXA2 (Homo sapiens, UniProt O43364 129-215, R185T) (O43364 129-215 R185T): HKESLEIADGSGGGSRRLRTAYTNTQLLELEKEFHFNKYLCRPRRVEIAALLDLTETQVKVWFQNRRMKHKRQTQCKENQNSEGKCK
The target in experiment [18] is HOXA2 (Homo sapiens, UniProt O43364 129-215, R185K).
Chain of HOXA2 (Homo sapiens, UniProt O43364 129-215, R185K) (O43364 129-215 R185K): as the sequence (O43364 129-215 R185T) above, with T57K counted along it
For experiment [19], the target named is HOXA2 (Homo sapiens, UniProt O43364 129-215, Y150S).
Chain of HOXA2 (Homo sapiens, UniProt O43364 129-215, Y150S) (O43364 129-215 Y150S): as the sequence (O43364 129-215 R185T) above, with Y22S, T57R counted along it
The target of experiment [20] is HOXA2 (Homo sapiens, UniProt O43364 129-215).
Chain of HOXA2 (Homo sapiens, UniProt O43364 129-215) (O43364 129-215): as the sequence (O43364 129-215 R185T) above, with T57R counted along it

Chain of HOXB9 (Homo sapiens, UniProt P17482 171-250) (P17482 171-250): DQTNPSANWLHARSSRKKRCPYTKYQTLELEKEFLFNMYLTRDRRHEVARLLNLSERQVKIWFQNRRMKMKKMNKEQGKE
Chain of HOXB9 (Homo sapiens, UniProt P17482 171-250, R186Q) (P17482 171-250 R186Q): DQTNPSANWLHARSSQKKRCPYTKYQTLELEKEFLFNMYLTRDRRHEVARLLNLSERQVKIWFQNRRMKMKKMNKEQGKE
Chain of HOXB9 (Homo sapiens, UniProt P17482 171-250, T197M) (P17482 171-250 T197M): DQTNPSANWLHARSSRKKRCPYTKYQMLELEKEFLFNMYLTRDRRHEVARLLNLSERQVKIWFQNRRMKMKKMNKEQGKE

As for AGGTCTGG, the binding signal was 8.53 upbm affinity estimate (log intensity, higher = more binding, comparable within an allelic series) with HOXB9 [1]; 8.57 upbm affinity estimate (log intensity, higher = more binding, comparable within an allelic series) with HOXB9 [2]; 8.64 upbm affinity estimate (log intensity, higher = more binding, comparable within an allelic series) with HOXB9 [3].

On to GACTGACC, for which the binding signal with HOXB9 [1] is 8.57 upbm affinity estimate (log intensity, higher = more binding, comparable within an allelic series); with HOXB9 [2], 8.7 upbm affinity estimate (log intensity, higher = more binding, comparable within an allelic series); with HOXB9 [3] it was 8.7 upbm affinity estimate (log intensity, higher = more binding, comparable within an allelic series).

As to CCCGCGAG, the binding signal with HOXB9 [1] is 8.58 upbm affinity estimate (log intensity, higher = more binding, comparable within an allelic series); in the experiment with HOXB9 [2], 8.45 upbm affinity estimate (log intensity, higher = more binding, comparable within an allelic series); in the experiment with HOXB9 [3], 8.39 upbm affinity estimate (log intensity, higher = more binding, comparable within an allelic series).

Regarding CGGCGCCA, the binding signal with HOXB9 [1] is 8.53 upbm affinity estimate (log intensity, higher = more binding, comparable within an allelic series); with HOXB9 [2], 8.36 upbm affinity estimate (log intensity, higher = more binding, comparable within an allelic series); with HOXB9 [3], 8.51 upbm affinity estimate (log intensity, higher = more binding, comparable within an allelic series).

Consider GCAGCCCC, for which the binding signal is 8.47 upbm affinity estimate (log intensity, higher = more binding, comparable within an allelic series) with HOXB9 [1]; 8.43 upbm affinity estimate (log intensity, higher = more binding, comparable within an allelic series) with HOXB9 [2]; 8.5 upbm affinity estimate (log intensity, higher = more binding, comparable within an allelic series) with HOXB9 [3].

Consider CCGATCGG, for which the binding signal is 8.51 upbm affinity estimate (log intensity, higher = more binding, comparable within an allelic series) in the experiment with HOXB9 [1]; 8.53 upbm affinity estimate (log intensity, higher = more binding, comparable within an allelic series) in the experiment with HOXB9 [2]; 8.57 upbm affinity estimate (log intensity, higher = more binding, comparable within an allelic series) with HOXB9 [3].

With GCCTCCGC, the binding signal with HOXB9 [1] was 8.43 upbm affinity estimate (log intensity, higher = more binding, comparable within an allelic series); in the experiment with HOXB9 [2], 8.05 upbm affinity estimate (log intensity, higher = more binding, comparable within an allelic series); with HOXB9 [3], 8.16 upbm affinity estimate (log intensity, higher = more binding, comparable within an allelic series).

As to GGTTCGGA, the binding signal with HOXB9 [1] was 8.66 upbm affinity estimate (log intensity, higher = more binding, comparable within an allelic series); with HOXB9 [2] it was 8.54 upbm affinity estimate (log intensity, higher = more binding, comparable within an allelic series); in the experiment with HOXB9 [3] it was 8.53 upbm affinity estimate (log intensity, higher = more binding, comparable within an allelic series).

As for CAGATCGG, the binding signal with HOXB9 [1] was 8.72 upbm affinity estimate (log intensity, higher = more binding, comparable within an allelic series); with HOXB9 [2], 8.44 upbm affinity estimate (log intensity, higher = more binding, comparable within an allelic series); with HOXB9 [3] it was 8.55 upbm affinity estimate (log intensity, higher = more binding, comparable within an allelic series).

On to ACACCCAG, for which the binding signal in the experiment with HOXB9 [1] was 8.69 upbm affinity estimate (log intensity, higher = more binding, comparable within an allelic series); with HOXB9 [2], 8.47 upbm affinity estimate (log intensity, higher = more binding, comparable within an allelic series); with HOXB9 [3] it was 8.52 upbm affinity estimate (log intensity, higher = more binding, comparable within an allelic series).

As to AAGCCACC, the binding signal was 8.58 upbm affinity estimate (log intensity, higher = more binding, comparable within an allelic series) with HOXB9 [1]; 8.55 upbm affinity estimate (log intensity, higher = more binding, comparable within an allelic series) in the experiment with HOXB9 [2]; 8.63 upbm affinity estimate (log intensity, higher = more binding, comparable within an allelic series) with HOXB9 [3].

With GGAACCCC, the binding signal with HOXB9 [1] was 8.42 upbm affinity estimate (log intensity, higher = more binding, comparable within an allelic series); in the experiment with HOXB9 [2] it was 8.48 upbm affinity estimate (log intensity, higher = more binding, comparable within an allelic series); with HOXB9 [3], 8.46 upbm affinity estimate (log intensity, higher = more binding, comparable within an allelic series).

Turning to GCGGGTGA, the binding signal is 8.59 upbm affinity estimate (log intensity, higher = more binding, comparable within an allelic series) with HOXB9 [1]; 8.45 upbm affinity estimate (log intensity, higher = more binding, comparable within an allelic series) with HOXB9 [2]; 8.62 upbm affinity estimate (log intensity, higher = more binding, comparable within an allelic series) with HOXB9 [3].

Regarding ATGGTGTC, the binding signal with SIX6 [4] was 9.97 upbm affinity estimate (log intensity, higher = more binding, comparable within an allelic series).

Consider CTCCCGCC, for which the binding signal with HOXB9 [1] is 8.4 upbm affinity estimate (log intensity, higher = more binding, comparable within an allelic series); in the experiment with HOXB9 [2], 8.4 upbm affinity estimate (log intensity, higher = more binding, comparable within an allelic series); in the experiment with HOXB9 [3] it was 8.4 upbm affinity estimate (log intensity, higher = more binding, comparable within an allelic series).

Take CCTTCGCG: the binding signal in the experiment with HOXB9 [1] was 8.71 upbm affinity estimate (log intensity, higher = more binding, comparable within an allelic series); in the experiment with HOXB9 [2], 8.45 upbm affinity estimate (log intensity, higher = more binding, comparable within an allelic series); in the experiment with HOXB9 [3], 8.78 upbm affinity estimate (log intensity, higher = more binding, comparable within an allelic series).

As to CGCTGCGC, the binding signal with SIX6 [4] was 8.99 upbm affinity estimate (log intensity, higher = more binding, comparable within an allelic series); in the experiment with SIX6 [5], 8.85 upbm affinity estimate (log intensity, higher = more binding, comparable within an allelic series); in the experiment with SIX6 [6], 8.98 upbm affinity estimate (log intensity, higher = more binding, comparable within an allelic series); with SIX6 [7] it was 8.98 upbm affinity estimate (log intensity, higher = more binding, comparable within an allelic series); with SIX6 [8], 8.92 upbm affinity estimate (log intensity, higher = more binding, comparable within an allelic series); with SIX6 [9], 8.96 upbm affinity estimate (log intensity, higher = more binding, comparable within an allelic series). The binding signal was 8.93 upbm affinity estimate (log intensity, higher = more binding, comparable within an allelic series) in the experiment with SIX6 [10]; 9 upbm affinity estimate (log intensity, higher = more binding, comparable within an allelic series) with SIX6 [11]; 9.06 upbm affinity estimate (log intensity, higher = more binding, comparable within an allelic series) with SIX6 [12]; 8.88 upbm affinity estimate (log intensity, higher = more binding, comparable within an allelic series) with SIX6 [13]; 9.02 upbm affinity estimate (log intensity, higher = more binding, comparable within an allelic series) with SIX6 [14]; 8.93 upbm affinity estimate (log intensity, higher = more binding, comparable within an allelic series) with SIX6 [15]. For the same sequence, the binding signal with SIX6 [16] was 8.95 upbm affinity estimate (log intensity, higher = more binding, comparable within an allelic series).

On to CCCCGGGG, for which the binding signal in the experiment with SIX6 [4] is 9.12 upbm affinity estimate (log intensity, higher = more binding, comparable within an allelic series); in the experiment with SIX6 [5] it was 8.92 upbm affinity estimate (log intensity, higher = more binding, comparable within an allelic series); in the experiment with SIX6 [6], 9.16 upbm affinity estimate (log intensity, higher = more binding, comparable within an allelic series); with SIX6 [7] it was 8.88 upbm affinity estimate (log intensity, higher = more binding, comparable within an allelic series); with SIX6 [8] it was 9.05 upbm affinity estimate (log intensity, higher = more binding, comparable within an allelic series); with SIX6 [9], 9.06 upbm affinity estimate (log intensity, higher = more binding, comparable within an allelic series). Further, the binding signal with SIX6 [10] was 8.94 upbm affinity estimate (log intensity, higher = more binding, comparable within an allelic series); with SIX6 [11], 9.11 upbm affinity estimate (log intensity, higher = more binding, comparable within an allelic series); in the experiment with HOXA2 [17] it was 6.97 upbm affinity estimate (log intensity, higher = more binding, comparable within an allelic series); with SIX6 [12], 9.14 upbm affinity estimate (log intensity, higher = more binding, comparable within an allelic series); in the experiment with SIX6 [13], 9.14 upbm affinity estimate (log intensity, higher = more binding, comparable within an allelic series); with HOXA2 [18], 10.1 upbm affinity estimate (log intensity, higher = more binding, comparable within an allelic series). Moreover, the binding signal in the experiment with SIX6 [14] was 9.05 upbm affinity estimate (log intensity, higher = more binding, comparable within an allelic series); with SIX6 [15], 9.11 upbm affinity estimate (log intensity, higher = more binding, comparable within an allelic series); with SIX6 [16], 9.08 upbm affinity estimate (log intensity, higher = more binding, comparable within an allelic series); with HOXA2 [19] it was 10.4 upbm affinity estimate (log intensity, higher = more binding, comparable within an allelic series); with HOXA2 [20], 7.1 upbm affinity estimate (log intensity, higher = more binding, comparable within an allelic series).
